In PubChem BioAssay AID1159580 (chemical genetic matrix, 2015):
Out of some 5,500 compounds screened, about 2,000 (36%) were called active. Roughly 18% stayed inconclusive and do not appear here. No stated cut-off is given here; in the data, active means normalized growth mostly below about 0.91 (no sharp cut-off); inconclusive means no clear call, values can overlap the other calls; inactive means mostly above about 0.92. Some of the results follow.

Assay: chemical genetic growth profiling, strain panel (AID 1159580);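 further: tested at 20 µM; growth read once vehicle control cultures reached saturation at 30 °C; 1 = growth at the plate median or of vehicle wells; lower values mean less growth of the strain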
Details: growth OD

Measured: normalized growth

CC(=O)CC1CCCCN1 (configuration not stated)
inactive: S. cerevisiae deletion strains, locus YJR075W, strain HOC1, hits give low values 1.01 | S. cerevisiae deletion strains, locus YKL009W, strain mrt4, hits give low values 0.996 | S. cerevisiae deletion strains, locus YKL068W, hits give low values 1 | S. cerevisiae deletion strains, locus YKL085W, strain MDH1 (second series), hits give low values 0.983 | S. cerevisiae deletion strains, locus YKL085W, strain MDH1, hits give low values 0.983 | S. cerevisiae deletion strains, locus YKL160W, strain elf1, hits give low values 1.02 | S. cerevisiae deletion strains, locus YKL190W, strain CNB1, hits give low values 1.02 | S. cerevisiae deletion strains, locus YKR001C, strain vps1, hits give low values 0.994 | S. cerevisiae deletion strains, locus YKR026C, strain gcn3, hits give low values 1.02 | S. cerevisiae deletion strains, locus YKR091W, strain srl3, hits give low values 1.02 | S. cerevisiae deletion strains, locus YLL001W, strain dnm1, hits give low values 1.02 | S. cerevisiae deletion strains, locus YLL026W, hits give low values 1.02 | S. cerevisiae deletion strains, locus YLL041C, strain sdh2, hits give low values 1.01 | S. cerevisiae deletion strains, locus YLR027C, strain aat2, hits give low values 1.03 | S. cerevisiae deletion strains, locus YLR039C, strain RIC1, hits give low values 1.06 | S. cerevisiae deletion strains, locus YLR058C, strain SHM2, hits give low values 1.02 | S. cerevisiae deletion strains, locus YLR102C, strain apc9, hits give low values 0.996 | S. cerevisiae deletion strains, locus YLR113W, strain HOG1, hits give low values 0.981 | S. cerevisiae deletion strains, locus YLR221C, strain rsa3, hits give low values 1.03 | S. cerevisiae deletion strains, locus YLR258W, strain gsy2, hits give low values 1.02 | S. cerevisiae deletion strains, locus YLR262C, strain YPT6 (second series), hits give low values 1.03 | S. cerevisiae deletion strains, locus YLR262C, strain YPT6, hits give low values 1.1 | S. cerevisiae deletion strains, locus YLR268W, strain sec22, hits give low values 0.993 | S. cerevisiae deletion strains, locus YLR320W, strain mms22, hits give low values 1.04 | S. cerevisiae deletion strains, locus YLR330W, strain CHS5, hits give low values 1.01 | S. cerevisiae deletion strains, locus YLR342W, strain FKS1 (second series), hits give low values 0.993 | S. cerevisiae deletion strains, locus YLR342W, strain FKS1, hits give low values 1.02 | S. cerevisiae deletion strains, locus YLR357W, strain rsc2, hits give low values 0.995 | S. cerevisiae deletion strains, locus YLR370C, strain arc18, hits give low values 1.02 | S. cerevisiae deletion strains, locus YLR371W, strain rom2, hits give low values 0.994 | S. cerevisiae deletion strains, locus YLR384C, strain iki3, hits give low values 1.01 | S. cerevisiae deletion strains, locus YLR418C, strain cdc73, hits give low values 1 | S. cerevisiae deletion strains, locus YML016C, strain PPZ1, hits give low values 1.02 | S. cerevisiae deletion strains, locus YML032C, strain rad52, hits give low values 0.982 | S. cerevisiae deletion strains, locus YML120C, strain ndi1, hits give low values 1.02 | S. cerevisiae deletion strains, locus YML124C, strain tub3, hits give low values 0.995 | S. cerevisiae deletion strains, locus YMR058W, strain fet3, hits give low values 1.02 | S. cerevisiae deletion strains, locus YMR078C, strain ctf18, hits give low values 0.99 | S. cerevisiae deletion strains, locus YMR125W, strain sto1, hits give low values 1 | S. cerevisiae deletion strains, locus YMR129W, hits give low values 1.01 | S. cerevisiae deletion strains, locus YMR205C, strain PFK2, hits give low values 1.04 | S. cerevisiae deletion strains, locus YMR223W, strain ubp8, hits give low values 0.997 | S. cerevisiae deletion strains, locus YMR231W, strain pep5, hits give low values 1.01 | S. cerevisiae deletion strains, locus YMR263W, strain SAP30, hits give low values 1.02 | S. cerevisiae deletion strains, locus YMR307W, strain GAS1, hits give low values 1.08 | S. cerevisiae deletion strains, locus YNL067W, strain RPL9B, hits give low values 1.02 | S. cerevisiae deletion strains, locus YNL071W, strain lat1, hits give low values 1.02 | S. cerevisiae deletion strains, locus YNL128W, strain TEP1, hits give low values 1.01 | S. cerevisiae deletion strains, locus YNL153C, strain GIM3, hits give low values 1.02 | S. cerevisiae deletion strains, locus YNL183C, strain NPR1, hits give low values 0.954 | S. cerevisiae deletion strains, locus YNL209W, strain ssb2, hits give low values 1.02 | S. cerevisiae deletion strains, locus YNL233W, strain BNI4, hits give low values 1.02 | S. cerevisiae deletion strains, locus YNL248C, strain rpa49, hits give low values 1.01 | S. cerevisiae deletion strains, locus YNL250W, strain rad50, hits give low values 0.993 | S. cerevisiae deletion strains, locus YNL271C, strain bni1, hits give low values 0.993 | S. cerevisiae deletion strains, locus YNL298W, strain CLA4, hits give low values 0.988 | S. cerevisiae deletion strains, locus YNL307C, strain MCK1, hits give low values 0.995 | S. cerevisiae deletion strains, locus YNL322C, strain KRE1 (second series), hits give low values 1.01 | S. cerevisiae deletion strains, locus YNL322C, strain KRE1, hits give low values 1.01 | S. cerevisiae deletion strains, locus YNR049C, strain mso1, hits give low values 1.02 | S. cerevisiae deletion strains, locus YNR052C, strain pop2, hits give low values 0.98 | S. cerevisiae deletion strains, locus YOL006C, strain TOP1, hits give low values 1.04 | S. cerevisiae deletion strains, locus YOL012C, strain htz1 0.894 | S. cerevisiae deletion strains, locus YOL147C, strain pex11, hits give low values 0.993 | S. cerevisiae deletion strains, locus YOR001W, strain rrp6, hits give low values 1 | S. cerevisiae deletion strains, locus YOR061W, strain CKA2, hits give low values 1.01 | S. cerevisiae deletion strains, locus YOR069W, strain VPS5, hits give low values 0.999 | S. cerevisiae deletion strains, locus YOR070C, strain gyp1, hits give low values 1.03 | S. cerevisiae deletion strains, locus YOR080W, strain dia2, hits give low values 1.02 | S. cerevisiae deletion strains, locus YOR083W, strain WHI5, hits give low values 1.03 | S. cerevisiae deletion strains, locus YOR106W, strain vam3, hits give low values 1.01 | S. cerevisiae deletion strains, locus YOR136W, strain idh2, hits give low values 0.977 | S. cerevisiae deletion strains, locus YOR144C, strain elg1, hits give low values 1 | S. cerevisiae deletion strains, locus YOR184W, strain ser1, hits give low values 0.974 | S. cerevisiae deletion strains, locus YOR231W, strain MKK1, hits give low values 0.983 | S. cerevisiae deletion strains, locus YOR265W, strain rbl2, hits give low values 1.01 | S. cerevisiae deletion strains, locus YOR270C, strain vph1, hits give low values 1.05 | S. cerevisiae deletion strains, locus YOR290C, strain snf2, hits give low values 1 | S. cerevisiae deletion strains, locus YOR316C, strain cot1, hits give low values 0.991 | S. cerevisiae deletion strains, locus YPL051W, strain arl3, hits give low values 1.03 | S. cerevisiae deletion strains, locus YPL055C, strain LGE1, hits give low values 1.04 | S. cerevisiae deletion strains, locus YPL078C, strain atp4, hits give low values 1.02 | S. cerevisiae deletion strains, locus YPL106C, strain sse1, hits give low values 1 | S. cerevisiae deletion strains, locus YPL240C, strain hsp82, hits give low values 1.01 | S. cerevisiae deletion strains, locus YPL241C, strain CIN2, hits give low values 0.995 | S. cerevisiae deletion strains, locus YPL256C, strain CLN2, hits give low values 0.967 | S. cerevisiae deletion strains, locus YPR119W, strain clb2, hits give low values 0.993 | S. cerevisiae deletion strains, locus YPR141C, strain kar3, hits give low values 0.99 | S. cerevisiae deletion strains, locus YPR163C, strain tif3, hits give low values 0.993 | S. cerevisiae deletion strains, locus YPR167C, strain met16, hits give low values 0.987 | S. cerevisiae deletion strains, strain wtn01, hits give low values 1 | S. cerevisiae strains, strain wild type, hits give low values 1.02
